According to the supplement of paper PMC6555819:

Legend:
Assay in all cases: PBM binding z-score (relative to random genomic background probes); higher = stronger binding; sequences stand for … in GC…GCGATTGACAGCGTAGAATGAAGG
[1] = tested on: FXR:RXRa (NR concentration 270 nM, RXRa partner concentration 90 nM)
Method in brief: (§1)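 Probes were double-stranded and carried 34-nt variable regions with direct-repeat seeds, single-nucleotide variants, half-site ablations and random human genomic background sequences, printed on custom Agilent 4×180K protein-binding microarrays. Arrays were incubated 1 h with ligand-free nuclear receptor dimers in PBS pH 7.4, 2% milk, 0.02% Triton X-100, 1 mM DTT, 0.2 mg/mL BSA and 0.4 mg/ml salmon testes DNA. Antibodies against each partner (one per run) detected binding, and scanned fluorescence was regression-normalized. Binding z-scores use the random background probes as reference.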

[2] = tested on: LXRa:RXRa (NR concentration 270 nM, RXRa partner concentration 90 nM)
Method in brief: as §1

[3] = tested on: LXRa homodimer (NR concentration 270 nM)
Method in brief: as §1

[4] = tested on: LXRb:RXRa (NR concentration 270 nM, RXRa partner concentration 90 nM)
Method in brief: as §1

[5] = tested on: LXRb homodimer (NR concentration 270 nM)
Method in brief: as §1

[6] = tested on: PPARa:RXRa (NR concentration 270 nM, RXRa partner concentration 90 nM)
Method in brief: as §1

[7] = tested on: PPARg:RXRa (NR concentration 180 nM, RXRa partner concentration 90 nM)
Method in brief: as §1

[8] = tested on: PPARg:RXRa 270nM:90nM, anti-RXR (NR concentration 270 nM, RXRa partner concentration 90 nM)
Method in brief: as §1

[9] = tested on: PPARg:RXRa 30nM:10nM, anti-RXR (NR concentration 30 nM, RXRa partner concentration 10 nM)
Method in brief: as §1

[10] = tested on: PPARg:RXRa 90nM:30nM, anti-RXR (NR concentration 90 nM, RXRa partner concentration 30 nM)
Method in brief: as §1

Sequence | PBM binding z-score [1] | PBM binding z-score [2] | PBM binding z-score [3] | PBM binding z-score [4] | PBM binding z-score [5] | PBM binding z-score [6] | PBM binding z-score [7] | PBM binding z-score [8] | PBM binding z-score [9] | PBM binding z-score [10]
AGAATCAGGTTATTAAGATCAGGGAATTGCGGTC | 0.5 | 0.587 | 0.33 | 0.473 | 0.697 | 1.16 | 0.693 | 1.04 | 0.466 | 0.97
TATACAGGGTCAAAGGCCAGAGAACGAATGTCGA | 6.59 | 6.22 | 2.13 | 4.88 | 2.25 | 6.02 | 8.23 | 7.5 | 5.41 | 7.34
ACTAGTAGTTGACTTAGGGCAACCGATACGACGC | -0.211 | -0.0231 | -0.428 | -0.351 | -0.259 | -0.00302 | 0.852 | -0.176 | -0.0859 | -0.0744
CGTCCAAGGTCAAGGCCAGTGAAAGAGACTCGAA | 7.2 | 5.21 | 0.208 | 3.73 | 0.00439 | 5.55 | 4.75 | 5.05 | 1.48 | 3.69
GCAGACAGGTGTAACGCAGGTAACTCAGGGTGGC | -0.697 | -0.644 | -1.09 | -0.823 | -1.61 | -0.721 | 0.351 | -0.525 | -0.773 | -0.582
ATGTCTAGGTAAGACTCAGTTCAGTGAAGAACGC | -0.0311 | 0.274 | 0.049 | -0.259 | -0.00137 | -0.0837 | 0.0566 | 0.15 | -0.029 | -0.0514
CGTCCAAGGTTAAAGGTCAGTGAAGAGATGACGG | 6.23 | 5.21 | 1.72 | 4.9 | 0.226 | 6.28 | 8.06 | 7.36 | 6.31 | 8.12
ACCTCTAGGTAACCAAGTTCAGTGAATGCCGAAC | 0.335 | 0.537 | 0.553 | 0.37 | -0.0596 | 0.625 | 0.296 | 0.581 | -0.247 | 0.404
GATACAGGGTAAGCTAGAGGCCAGAGTATGGAAA | -0.252 | -0.448 | -0.407 | -0.76 | -1.15 | -0.293 | 0.319 | -0.0379 | -0.0812 | -0.0554
AATACAGGGTTACTAGGCCAGAGTAGGTACGAAT | 0.737 | 1.26 | 0.201 | 1.17 | 0.122 | 3.39 | 4.79 | 4.22 | 1.52 | 3.29
TCTCGGAGGACACGAACGTCAGAGCTTTCCAGAG | 0.0459 | 0.0114 | -0.625 | -0.532 | -1.31 | 0.0688 | 0.0947 | 0.795 | 1.95 | 1.18
TCTTTTAGATCAAGCAGGTTAAGAAAGCCTGAGT | 0.715 | 0.67 | -0.177 | 0.588 | 0.409 | 1.02 | -0.669 | 1.68 | 3.39 | 2.56
TCTCGGAGGAAACGAAGGTCAGAGCTTTCCAGAG | 0.418 | 0.556 | -0.0873 | 1.02 | -1.15 | 1.72 | -0.151 | 1.19 | 1.74 | 1.39
CCTAGTTGGTCAAGGTCACACGCGCTATAGGTAC | 4.49 | 3.9 | 2.29 | 3.34 | 0.902 | 4.29 | 3.54 | 3.95 | 1.23 | 3.1
GAAACGAGGGCAAGTTGATAGCAGAGTTTGATGG | 1.07 | 0.537 | -0.42 | 0.157 | -0.895 | 2.38 | 1.76 | 1.76 | 0.251 | 1.2
AGCCAAAGTTCAGGACGAGGTAACGTAAAGCACG | 4.33 | 3.71 | 1.39 | 1.94 | 0.134 | 3.22 | 3.24 | 3.54 | 0.828 | 2.74
TTACCAAGGTGAAGGTCGTTGTTCCCTCTGTAGA | 1.41 | 1.32 | 0.195 | 1.41 | -0.491 | 2.58 | 2.54 | 4.08 | 2.07 | 3.78
GCTGCTAGGTCAGGTTGTTCAGCTAACGGGTACG | 1.07 | 0.82 | -0.00729 | 0.433 | -0.427 | 1.29 | 0.414 | 1.18 | -0.403 | 0.471
GATTCAGGGTCAAGGCCAGAGTACGCGTATTGAT | 6.98 | 5.3 | 0.175 | 4.43 | 0.317 | 6.12 | 6.43 | 6.72 | 3.1 | 5.41
CAAACTAGGTGAAGAGGTCAAAGTCCGCTTCCCG | 4.89 | 4.87 | 4.29 | 4.34 | 0.798 | 5.95 | 8.28 | 7.03 | 5.27 | 7.36
TGAATGAGGTTAAAGCTCAGGGAACGTGGCGTCG | 2.94 | 1.92 | -0.466 | 0.894 | -0.222 | 3.6 | 2.86 | 4 | 2.09 | 3.82
AGTCAAAGTCCAGGACGAGGTAACGTAAAGCACG | -0.263 | -0.424 | -0.518 | -0.388 | -0.767 | 0.01 | 0.733 | -0.294 | -0.119 | -0.153
TTACCAAGGGGAAAGGTCGTTGATGCACGCCTTG | 1.39 | 1.85 | -0.0678 | 1.81 | -0.739 | 3.79 | 5.27 | 6.57 | 4.47 | 6.82
TGAATGAGGTTAAAGTTCAGGGAACGTGGCGTCG | 5.71 | 4.98 | 2.46 | 3.68 | 0.344 | 6.3 | 9.26 | 8.25 | 8.5 | 9.05
